Screens (PubChem)
Compounds with a hit are over-represented: about 3.5% of the library has one in this group of screens.
MITF inh = blocks human microphthalmia-associated transcription factor; O75030; AlphaScreen MITF homodimerization, bead proximity signal; inhibition, % at 2.6 µM; hit rate 0.91% among 650,000; in the data active = inhibition above about 50%;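 also: 0% = vehicle wells with protein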
Target sequence (O75030 whole entry, looked up): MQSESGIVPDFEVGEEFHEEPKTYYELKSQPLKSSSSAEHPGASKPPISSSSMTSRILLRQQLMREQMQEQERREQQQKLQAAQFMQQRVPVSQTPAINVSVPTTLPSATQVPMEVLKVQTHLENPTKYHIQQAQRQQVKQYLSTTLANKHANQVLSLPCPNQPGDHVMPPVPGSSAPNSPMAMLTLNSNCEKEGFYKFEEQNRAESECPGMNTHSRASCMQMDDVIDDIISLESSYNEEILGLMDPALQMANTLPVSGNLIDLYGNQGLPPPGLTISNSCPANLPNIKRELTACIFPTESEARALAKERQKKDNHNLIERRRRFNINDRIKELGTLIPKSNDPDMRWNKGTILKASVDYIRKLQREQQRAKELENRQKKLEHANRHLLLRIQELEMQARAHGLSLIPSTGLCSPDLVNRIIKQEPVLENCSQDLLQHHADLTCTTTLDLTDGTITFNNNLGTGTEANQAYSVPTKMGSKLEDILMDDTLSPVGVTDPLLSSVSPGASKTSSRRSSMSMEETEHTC
TEAD-YAP block = TEAD-YAP interaction inhibition; HEK-TIYL cells, TEAD-Gal4/YAP UAS-luciferase luminescence; inhibition, % at 9.12 µM; hit rate 1.4% among 640,000; AID 1259422; in the data active = inhibition above about 32%;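 also: 0% = median of test compound wells and 100% = reference inhibitor wells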
GPR151 ag = human GPR151 activation; activation, % at 11.2 µM; AID 1508602; PathHunter beta-arrestin GPR151 cells, luminescence; hit rate 1% among 650,000; in the data active = activation above about 4.9%;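 also: 0% = median of compound wells and 100% = cells with positive control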
FBW7 act = human FBW7 E3 ligase activation, primary screen. Q969H0. AlphaScreen FBW7–phospho-cyclin E peptide binding, activator screen. normalized activity (activation), % at 26.1 µM. hit rate 0.13% among 650,000. AID 1259310; in the data active = normalized activity above about 1.9%;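 also: purified mutant Fbw7 with reduced substrate affinity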
Numbers without * were called inactive; ! = a repeat was not active.

SMILES	MITF inh	TEAD-YAP block	GPR151 ag	FBW7 act
CN(C)CCN(Cc1ccccc1)C1CCN(Cc2ccncc2)CC1	-3	1	0	0
CC(C)C(=O)N1CC[C@@H]2[C@H](CCCN2C(=O)c2cccc(Cn3cccn3)c2)C1	-5	-4	0	0
CCC1=NN2C(=N)/C(=C/c3cc(Br)c(OCCOc4ccc(C)cc4)c(OC)c3)C(=O)N=C2S1	61*	-14	-2	1
c1cnc(Nc2nc(NCc3nc4ccccc4[nH]3)c3ncn(-c4ccsc4)c3n2)nc1	-18	69*	-1	50*
Cc1cc(-c2ccccc2)n(-c2cc(Nc3cccc(F)c3)ncn2)n1	1	-10	2	0
Cc1cnc(Nc2cccc(N(C)C)c2)nc1Nc1ccc(N2CCOCC2)cc1	19	66*	2	0
CCCSc1nnc(-c2ccc(OC)cc2)o1	9	45*	-3	1
O=C(Nc1nc2c(s1)CCCC2)c1ccccc1Cl	-6	45*	-8	0
CCC(=O)N1CCCc2ccc(NS(=O)(=O)c3ccc(OC)c(F)c3)cc21	10	58*	2	0
CS(=O)(=O)N1CCC(CO)(Cc2cccc(F)c2)CC1	-2	-4	0	0
Nc1c(C(=O)Nc2ccccc2)sc2nc3c(cc12)C(=O)CCC3	-4	32*	-2	0
COc1ccccc1NCC(O)Cn1ccc2ccccc21 (stereo unspecified)	69*	-4	-1	-1
Cc1cc(NC(=O)/C=C/c2ccccc2)ccc1O	-12	73*	-1	0
CC1=CC2=NC(=O)/C(=C\c3ccc([N+](=O)[O-])o3)C(=N)N2O1	65*	4	1	0
CC(C)Oc1ccc(/C=C/c2ccc3cccc(O)c3n2)cc1	5	80*	-9	0
Cc1ncc(CO)c(/C=N/NC(=O)CCCOc2ccc(Cl)cc2Cl)c1O	9	55*	1	0
COc1ccc(C2=C/C(=C\c3ccc(OC(C)=O)c(OC)c3)C(=O)O2)cc1	-3	5	-1	0
CC(=O)c1cccc(Nc2nc(-c3ccc(C(C)(C)C)cc3)nc3ccccc23)c1	1	59*	2	0
O=C(CSc1ccccn1)N/N=C/c1ccccc1I	-1	-6	0	0
CCN(CC)C(=O)c1ccc(S(=O)(=O)c2ccc(Br)cc2)c([N+](=O)[O-])c1	11	49*	-1	0
CC1(C)CC(OC(=O)CCN2CCCCC2)CC(C)(C)N1	-4	-5	2	0
CC(=N/NC(=O)c1ccc(C)cc1)/C(C)=N/O	-1	71*	-2	0
O=C(CCc1nnc(Cc2cccc(C(F)(F)F)c2)o1)NCCn1ccc2ccccc21	7	-35	-1	0
CC1CC(C)CN(c2nc(N)ncc2[N+](=O)[O-])C1 (stereo unspecified)	-1	49*	1	0
COc1cc(Nc2nc(Nc3ccc(C(F)(F)F)cc3)nc3c2ncn3-c2ccsc2)cc(OC)c1OC	17	7	0	0
SMILES	MITF inh	TEAD-YAP block	GPR151 ag	FBW7 act
CCCc1nc2c(=O)n(C)c(=O)nc-2n(C)n1	-4	99*	-4	0
Cc1ccc(C)c(NC(=O)CCN2C(=O)c3cccc([N+](=O)[O-])c3C2=O)c1	13	18	-1	0
Cc1cccn2c(CNCCSc3nccn3C)c(C(=O)N3CCCCC3)nc12	5	-5	1	0
CN(Cc1cccnc1)C(=O)CC1C(=O)NCCN1Cc1ccc(Cl)c(F)c1 (stereo unspecified)	5	-4	1	0
Cc1nc2ccc(Nc3nccc(-c4cncc(N5CCOCC5)c4)n3)cc2o1	20	28	1	1
COc1ccccc1-c1cnc2ccc(NCc3ccc4c(c3)OCO4)nn12	10	-16	1	1
COc1cc(C(=O)Nc2ccccc2C(=O)Nc2ccccc2)cc(OC)c1OC	-8	53*	1	0
O=C(N1CCN(c2ccccn2)CC1)N1c2ccccc2Sc2ccccc21	0	51*	-1	1
CN1C(=O)C2(c3ccccc31)C(C(=O)NCCCN1CCCC1=O)CC1CCCN12 (stereo unspecified)	7	5	0	0
C(=Nc1ccc2c(c1)OCCO2)c1ccc(OC2CSC2)cc1	11	45*	1	1
COc1ccc(OC)c(C(=O)COc2ccccc2C#N)c1	19	41*	0	0
Cc1sc(NC(=O)CN(C(=O)NCc2ccccc2)C2CCCCC2)c(C(N)=O)c1C	13	-7	0	0
COc1ccc(-n2nc(C(=O)NCC(=O)Nc3cc(OC)c(OC)c(OC)c3)c3ccccc3c2=O)cc1OC	5	49*	1	0
Cc1ccc(Nc2c([N+](=O)[O-])sc3ccccc23)cc1	30	48*	0	0
Oc1ccc(/C=C/c2cc(O)cc(O)c2)cc1	-6	89*!	-6	0
CCCn1c(=O)c2c(nc3n2CC(C)CN3C2CCCCC2)n(C)c1=O (stereo unspecified)	10	-16	4	0
Cc1[nH]c2ccc(CNC(=O)Cn3c(C)nc4ccccc43)cc2c1C	13	50*	0	0
Cc1cccc2cc(CN(Cc3ccco3)C(=O)C(F)(F)F)c(=O)[nH]c12	-16	61*	-1	0
Nc1ccc(-n2ncnc2-c2cccc(-n3ncc4cc(Nc5ccccc5F)ccc43)c2)cc1	3	-11	1	0
CN(C)c1cc2c(c(N(C)C)c1)C(=O)c1ccccc1C2=O	54*	-1	-2	-1
COc1ccccc1-c1cnn2c(N3CCCCC3CCO)ccnc12 (stereo unspecified)	-22	-7	-1	0
Cc1ccc2nc(C(F)(F)F)c(C(=O)NCc3ccc4c(c3)OCO4)n2c1	0	2	0	1
CC(C)(C)c1ccc(C(=O)Nc2cccc(C(=O)O)c2)cc1	9	84*	-7	0
COc1ccc(/C=C2/SC(=Nc3ccccc3)NC2=O)cc1OC	7	1	1	0
O=C(Oc1ccccc1)c1ccc(NC(=O)c2cc(S(=O)(=O)N3CCOCC3)ccc2Cl)cc1	-3	-2	2	0
O=C(NC1CC1)c1ccc(-c2nc(NCCCN3CCCC3=O)c3ncn(-c4ccccc4)c3n2)cc1	1	64*	0	0
N#Cc1ccc(Nc2ncc(Cl)c(Nc3ccccc3C(N)=O)n2)cc1	14	26	0	0
COc1ccc(-c2nc3ccccc3[nH]2)cc1	-3	50*	-11	0
c1ccc2c(Nc3nc(Nc4ccc5c(c4)OCO5)c4ncn(-c5ccsc5)c4n3)nccc2c1	4	49*	1	0
